# Paper PMC11006913
# Numbering of substitutions follows the chain as printed.
# Columns and labels:
# Assay in all cases: PBM; 200 nM protein, PBS
# Conditions in all cases: dsDNA, one strand shown
# HOXA4 [1] = target: HOXA4 (Homo sapiens, UniProt Q00056 201-287, W262R)
# HOXC10 [2] = target: HOXC10 (Homo sapiens, UniProt Q9NYD6 254-340)
# HOXA4 [3] = target: HOXA4 (Homo sapiens, UniProt Q00056 201-287, R217L)
# ALX3 [4] = target: ALX3 (Homo sapiens, UniProt O95076 139-225, N203Q)
# HOXA4 [5] = target: HOXA4 (Homo sapiens, UniProt Q00056 201-287)
# HOXC10 [6] = target: HOXC10 (Homo sapiens, UniProt Q9NYD6 254-340, K271E)
# ALX3 [7] = target: ALX3 (Homo sapiens, UniProt O95076 139-225)
# ALX3 [8] = target: ALX3 (Homo sapiens, UniProt O95076 139-225, L168Q)
# ALX3 [9] = target: ALX3 (Homo sapiens, UniProt O95076 139-225, L168V)
# HOXA4 [10] = target: HOXA4 (Homo sapiens, UniProt Q00056 201-287, W262F)
# ALX3 [11] = target: ALX3 (Homo sapiens, UniProt O95076 139-225, N203S)
# PRRX1 [12] = target: PRRX1 (Homo sapiens, UniProt P54821 80-166, F113S)
# HOXA2 [13] = target: HOXA2 (Homo sapiens, UniProt O43364 129-215, R185T)
# HOXA2 [14] = target: HOXA2 (Homo sapiens, UniProt O43364 129-215, R185K)
# HOXA2 [15] = target: HOXA2 (Homo sapiens, UniProt O43364 129-215, Y150S)
# PRRX1 [16] = target: PRRX1 (Homo sapiens, UniProt P54821 80-166)
# HOXA2 [17] = target: HOXA2 (Homo sapiens, UniProt O43364 129-215)
# HOXB6 [18] = target: HOXB6 (Homo sapiens, UniProt P17509 132-218, K202E)
# NKX2-6 [19] = target: T1, NKX2-6 (Homo sapiens, UniProt A6NCS4 118-204)
# T1 sequence: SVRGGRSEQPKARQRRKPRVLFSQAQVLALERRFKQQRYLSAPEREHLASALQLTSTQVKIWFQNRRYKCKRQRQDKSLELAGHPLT
# NKX2-6 [20] = target: T2, NKX2-6 (Homo sapiens, UniProt A6NCS4 118-204, F151L)
# T2 sequence: T1 sequence with F34L
# HOXB6 [21] = target: HOXB6 (Homo sapiens, UniProt P17509 132-218)
# MSX2 [22] = target: MSX2 (Homo sapiens, UniProt P35548 130-214, R199I)
# MSX2 [23] = target: MSX2 (Homo sapiens, UniProt P35548 130-214)
# VAX1 [24] = target: VAX1 (Homo sapiens, UniProt Q5SQQ9 86-172)
# MSX2 [25] = target: MSX2 (Homo sapiens, UniProt P35548 130-214, F161Y)
# VAX1 [26] = target: VAX1 (Homo sapiens, UniProt Q5SQQ9 86-172, T142I)
# VAX1 [27] = target: VAX1 (Homo sapiens, UniProt Q5SQQ9 86-172, K157R)
# HOXA7 [28] = target: HOXA7 (Homo sapiens, UniProt P31268 116-202)
# PROP1 [29] = target: PROP1 (Homo sapiens, UniProt O75360 56-141)
# PROP1 [30] = target: PROP1 (Homo sapiens, UniProt O75360 56-141, R99H)
# PROP1 [31] = target: PROP1 (Homo sapiens, UniProt O75360 56-141, F88S)
# HOXA7 [32] = target: HOXA7 (Homo sapiens, UniProt P31268 116-202, W177C)
# Chain of HOXA7 (Homo sapiens, UniProt P31268 116-202, W177C) (P31268 116-202 W177C): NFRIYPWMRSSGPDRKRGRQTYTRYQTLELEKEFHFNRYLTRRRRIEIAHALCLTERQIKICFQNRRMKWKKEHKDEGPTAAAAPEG
# Chain of HOXA4 (Homo sapiens, UniProt Q00056 201-287, R217L) (Q00056 201-287 R217L): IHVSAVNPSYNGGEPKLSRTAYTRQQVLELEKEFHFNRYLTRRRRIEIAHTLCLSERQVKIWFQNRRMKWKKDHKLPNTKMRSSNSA
# Chain of HOXC10 (Homo sapiens, UniProt Q9NYD6 254-340, K271E) (Q9NYD6 254-340 K271E): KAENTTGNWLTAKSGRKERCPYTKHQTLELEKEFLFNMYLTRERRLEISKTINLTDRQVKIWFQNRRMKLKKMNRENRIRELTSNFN
# Chain of HOXA4 (Homo sapiens, UniProt Q00056 201-287, W262R) (Q00056 201-287 W262R): as the sequence (Q00056 201-287 R217L) above, with L17R, W62R counted along it
# Chain of HOXC10 (Homo sapiens, UniProt Q9NYD6 254-340) (Q9NYD6 254-340): as the sequence (Q9NYD6 254-340 K271E) above, with E18K counted along it
# Chain of HOXA4 (Homo sapiens, UniProt Q00056 201-287) (Q00056 201-287): as the sequence (Q00056 201-287 R217L) above, with L17R counted along it
# Chain of HOXA4 (Homo sapiens, UniProt Q00056 201-287, W262F) (Q00056 201-287 W262F): as the sequence (Q00056 201-287 R217L) above, with L17R, W62F counted along it
# Chain of ALX3 (Homo sapiens, UniProt O95076 139-225, L168V) (O95076 139-225 L168V): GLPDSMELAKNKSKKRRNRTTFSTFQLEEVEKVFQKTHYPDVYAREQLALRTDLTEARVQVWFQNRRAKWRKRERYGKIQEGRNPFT
# Chain of ALX3 (Homo sapiens, UniProt O95076 139-225) (O95076 139-225): as the sequence (O95076 139-225 L168V) above, with V30L counted along it
# Chain of ALX3 (Homo sapiens, UniProt O95076 139-225, N203S) (O95076 139-225 N203S): as the sequence (O95076 139-225 L168V) above, with V30L, N65S counted along it
# Chain of ALX3 (Homo sapiens, UniProt O95076 139-225, L168Q) (O95076 139-225 L168Q): as the sequence (O95076 139-225 L168V) above, with V30Q counted along it
# Chain of ALX3 (Homo sapiens, UniProt O95076 139-225, N203Q) (O95076 139-225 N203Q): as the sequence (O95076 139-225 L168V) above, with V30L, N65Q counted along it
# Chain of HOXA2 (Homo sapiens, UniProt O43364 129-215, Y150S) (O43364 129-215 Y150S): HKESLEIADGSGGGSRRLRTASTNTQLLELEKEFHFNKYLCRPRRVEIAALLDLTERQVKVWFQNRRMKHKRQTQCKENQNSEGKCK
# Chain of HOXA2 (Homo sapiens, UniProt O43364 129-215, R185K) (O43364 129-215 R185K): as the sequence (O43364 129-215 Y150S) above, with S22Y, R57K counted along it
# Chain of HOXA7 (Homo sapiens, UniProt P31268 116-202) (P31268 116-202): as the sequence (P31268 116-202 W177C) above, with C62W counted along it
# Chain of PROP1 (Homo sapiens, UniProt O75360 56-141, R99H) (O75360 56-141 R99H): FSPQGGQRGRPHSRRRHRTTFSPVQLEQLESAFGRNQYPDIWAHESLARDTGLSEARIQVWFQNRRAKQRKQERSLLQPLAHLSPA
# Chain of VAX1 (Homo sapiens, UniProt Q5SQQ9 86-172, K157R) (Q5SQQ9 86-172 K157R): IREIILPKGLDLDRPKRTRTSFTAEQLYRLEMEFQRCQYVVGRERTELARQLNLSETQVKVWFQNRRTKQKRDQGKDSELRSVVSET
# Chain of PROP1 (Homo sapiens, UniProt O75360 56-141, F88S) (O75360 56-141 F88S): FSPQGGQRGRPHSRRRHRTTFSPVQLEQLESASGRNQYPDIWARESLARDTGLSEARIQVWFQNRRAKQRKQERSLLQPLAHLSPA
# Chain of HOXB6 (Homo sapiens, UniProt P17509 132-218) (P17509 132-218): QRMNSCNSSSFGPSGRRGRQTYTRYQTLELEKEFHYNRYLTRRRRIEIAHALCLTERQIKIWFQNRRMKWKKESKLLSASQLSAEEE
# Chain of PROP1 (Homo sapiens, UniProt O75360 56-141) (O75360 56-141): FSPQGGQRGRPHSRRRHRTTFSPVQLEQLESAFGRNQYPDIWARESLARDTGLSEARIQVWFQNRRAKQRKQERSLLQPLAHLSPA
# Chain of MSX2 (Homo sapiens, UniProt P35548 130-214, R199I) (P35548 130-214 R199I): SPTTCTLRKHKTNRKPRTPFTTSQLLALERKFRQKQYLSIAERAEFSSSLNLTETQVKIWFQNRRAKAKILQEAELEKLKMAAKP
# Chain of HOXB6 (Homo sapiens, UniProt P17509 132-218, K202E) (P17509 132-218 K202E): as the sequence (P17509 132-218) above, with K71E counted along it
# Chain of HOXA2 (Homo sapiens, UniProt O43364 129-215) (O43364 129-215): as the sequence (O43364 129-215 Y150S) above, with S22Y counted along it
# Chain of VAX1 (Homo sapiens, UniProt Q5SQQ9 86-172) (Q5SQQ9 86-172): as the sequence (Q5SQQ9 86-172 K157R) above, with R72K counted along it
# Chain of MSX2 (Homo sapiens, UniProt P35548 130-214) (P35548 130-214): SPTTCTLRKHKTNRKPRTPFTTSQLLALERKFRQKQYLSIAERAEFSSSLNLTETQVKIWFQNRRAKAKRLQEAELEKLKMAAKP
# Chain of PRRX1 (Homo sapiens, UniProt P54821 80-166, F113S) (P54821 80-166 F113S): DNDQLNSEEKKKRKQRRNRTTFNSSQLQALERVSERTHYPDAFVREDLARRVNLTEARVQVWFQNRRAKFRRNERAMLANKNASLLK
# Chain of MSX2 (Homo sapiens, UniProt P35548 130-214, F161Y) (P35548 130-214 F161Y): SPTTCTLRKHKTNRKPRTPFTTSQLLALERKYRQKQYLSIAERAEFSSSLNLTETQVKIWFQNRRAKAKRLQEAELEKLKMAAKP
# Chain of PRRX1 (Homo sapiens, UniProt P54821 80-166) (P54821 80-166): as the sequence (P54821 80-166 F113S) above, with S34F counted along it
# Chain of VAX1 (Homo sapiens, UniProt Q5SQQ9 86-172, T142I) (Q5SQQ9 86-172 T142I): as the sequence (Q5SQQ9 86-172 K157R) above, with T57I, R72K counted along it
# Chain of HOXA2 (Homo sapiens, UniProt O43364 129-215, R185T) (O43364 129-215 R185T): as the sequence (O43364 129-215 Y150S) above, with S22Y, R57T counted along it
sequence,measurement,setting,value
CCGGCAGG,binding signal,HOXA4 [1],"9.95 upbm affinity estimate (log intensity, higher = more binding, comparable within an allelic series)"
same,binding signal,HOXC10 [2],"10.2 upbm affinity estimate (log intensity, higher = more binding, comparable within an allelic series)"
same,binding signal,HOXA4 [3],"9.86 upbm affinity estimate (log intensity, higher = more binding, comparable within an allelic series)"
same,binding signal,ALX3 [4],"7.82 upbm affinity estimate (log intensity, higher = more binding, comparable within an allelic series)"
same,binding signal,HOXA4 [5],"10 upbm affinity estimate (log intensity, higher = more binding, comparable within an allelic series)"
same,binding signal,HOXC10 [6],"9.98 upbm affinity estimate (log intensity, higher = more binding, comparable within an allelic series)"
same,binding signal,ALX3 [7],"7.72 upbm affinity estimate (log intensity, higher = more binding, comparable within an allelic series)"
same,binding signal,ALX3 [8],"7.79 upbm affinity estimate (log intensity, higher = more binding, comparable within an allelic series)"
same,binding signal,ALX3 [9],"7.78 upbm affinity estimate (log intensity, higher = more binding, comparable within an allelic series)"
same,binding signal,HOXA4 [10],"9.96 upbm affinity estimate (log intensity, higher = more binding, comparable within an allelic series)"
same,binding signal,ALX3 [11],"7.86 upbm affinity estimate (log intensity, higher = more binding, comparable within an allelic series)"
CCCTCTCG,binding signal,HOXA4 [1],"9.84 upbm affinity estimate (log intensity, higher = more binding, comparable within an allelic series)"
same,binding signal,HOXC10 [2],"10.1 upbm affinity estimate (log intensity, higher = more binding, comparable within an allelic series)"
same,binding signal,HOXA4 [3],"9.86 upbm affinity estimate (log intensity, higher = more binding, comparable within an allelic series)"
same,binding signal,HOXA4 [5],"9.81 upbm affinity estimate (log intensity, higher = more binding, comparable within an allelic series)"
same,binding signal,HOXC10 [6],"10.1 upbm affinity estimate (log intensity, higher = more binding, comparable within an allelic series)"
same,binding signal,HOXA4 [10],"9.89 upbm affinity estimate (log intensity, higher = more binding, comparable within an allelic series)"
CAGGAAGG,binding signal,HOXA4 [1],"9.86 upbm affinity estimate (log intensity, higher = more binding, comparable within an allelic series)"
same,binding signal,PRRX1 [12],"9.25 upbm affinity estimate (log intensity, higher = more binding, comparable within an allelic series)"
same,binding signal,HOXA2 [13],"6.96 upbm affinity estimate (log intensity, higher = more binding, comparable within an allelic series)"
same,binding signal,HOXA4 [3],"9.68 upbm affinity estimate (log intensity, higher = more binding, comparable within an allelic series)"
same,binding signal,HOXA2 [14],"10.3 upbm affinity estimate (log intensity, higher = more binding, comparable within an allelic series)"
same,binding signal,HOXA4 [5],"9.59 upbm affinity estimate (log intensity, higher = more binding, comparable within an allelic series)"
same,binding signal,HOXA2 [15],"10.4 upbm affinity estimate (log intensity, higher = more binding, comparable within an allelic series)"
same,binding signal,HOXA4 [10],"9.73 upbm affinity estimate (log intensity, higher = more binding, comparable within an allelic series)"
same,binding signal,PRRX1 [16],"8.96 upbm affinity estimate (log intensity, higher = more binding, comparable within an allelic series)"
same,binding signal,HOXA2 [17],"7.14 upbm affinity estimate (log intensity, higher = more binding, comparable within an allelic series)"
GCCGGCCC,binding signal,HOXA4 [1],"9.58 upbm affinity estimate (log intensity, higher = more binding, comparable within an allelic series)"
same,binding signal,HOXB6 [18],"8.94 upbm affinity estimate (log intensity, higher = more binding, comparable within an allelic series)"
same,binding signal,HOXA4 [3],"9.63 upbm affinity estimate (log intensity, higher = more binding, comparable within an allelic series)"
same,binding signal,NKX2-6 [19],"9.25 upbm affinity estimate (log intensity, higher = more binding, comparable within an allelic series)"
same,binding signal,HOXA4 [5],"9.78 upbm affinity estimate (log intensity, higher = more binding, comparable within an allelic series)"
same,binding signal,NKX2-6 [20],"9.24 upbm affinity estimate (log intensity, higher = more binding, comparable within an allelic series)"
same,binding signal,HOXA4 [10],"9.8 upbm affinity estimate (log intensity, higher = more binding, comparable within an allelic series)"
same,binding signal,HOXB6 [21],"8.94 upbm affinity estimate (log intensity, higher = more binding, comparable within an allelic series)"
CGCGCGCG,binding signal,HOXA4 [1],"9.91 upbm affinity estimate (log intensity, higher = more binding, comparable within an allelic series)"
same,binding signal,HOXC10 [2],"10.1 upbm affinity estimate (log intensity, higher = more binding, comparable within an allelic series)"
same,binding signal,HOXA4 [3],"9.88 upbm affinity estimate (log intensity, higher = more binding, comparable within an allelic series)"
same,binding signal,MSX2 [22],"9.61 upbm affinity estimate (log intensity, higher = more binding, comparable within an allelic series)"
same,binding signal,HOXA4 [5],"9.94 upbm affinity estimate (log intensity, higher = more binding, comparable within an allelic series)"
same,binding signal,HOXC10 [6],"10 upbm affinity estimate (log intensity, higher = more binding, comparable within an allelic series)"
same,binding signal,MSX2 [23],"9.53 upbm affinity estimate (log intensity, higher = more binding, comparable within an allelic series)"
same,binding signal,VAX1 [24],"7.34 upbm affinity estimate (log intensity, higher = more binding, comparable within an allelic series)"
same,binding signal,MSX2 [25],"9.52 upbm affinity estimate (log intensity, higher = more binding, comparable within an allelic series)"
same,binding signal,VAX1 [26],"7.38 upbm affinity estimate (log intensity, higher = more binding, comparable within an allelic series)"
same,binding signal,HOXA4 [10],"10.1 upbm affinity estimate (log intensity, higher = more binding, comparable within an allelic series)"
same,binding signal,VAX1 [27],"7.37 upbm affinity estimate (log intensity, higher = more binding, comparable within an allelic series)"
CCCCCTTC,binding signal,HOXA4 [1],"9.36 upbm affinity estimate (log intensity, higher = more binding, comparable within an allelic series)"
same,binding signal,HOXA7 [28],"7.86 upbm affinity estimate (log intensity, higher = more binding, comparable within an allelic series)"
same,binding signal,HOXC10 [2],"9.64 upbm affinity estimate (log intensity, higher = more binding, comparable within an allelic series)"
same,binding signal,HOXA4 [3],"9.27 upbm affinity estimate (log intensity, higher = more binding, comparable within an allelic series)"
same,binding signal,ALX3 [4],"7.42 upbm affinity estimate (log intensity, higher = more binding, comparable within an allelic series)"
same,binding signal,HOXA4 [5],"9.19 upbm affinity estimate (log intensity, higher = more binding, comparable within an allelic series)"
same,binding signal,HOXC10 [6],"9.78 upbm affinity estimate (log intensity, higher = more binding, comparable within an allelic series)"
same,binding signal,ALX3 [7],"7.43 upbm affinity estimate (log intensity, higher = more binding, comparable within an allelic series)"
same,binding signal,PROP1 [29],"6.16 upbm affinity estimate (log intensity, higher = more binding, comparable within an allelic series)"
same,binding signal,PROP1 [30],"5.96 upbm affinity estimate (log intensity, higher = more binding, comparable within an allelic series)"
same,binding signal,ALX3 [8],"7.31 upbm affinity estimate (log intensity, higher = more binding, comparable within an allelic series)"
same,binding signal,ALX3 [9],"7.27 upbm affinity estimate (log intensity, higher = more binding, comparable within an allelic series)"
same,binding signal,PROP1 [31],"5.76 upbm affinity estimate (log intensity, higher = more binding, comparable within an allelic series)"
same,binding signal,HOXA7 [32],"8.09 upbm affinity estimate (log intensity, higher = more binding, comparable within an allelic series)"
same,binding signal,HOXA4 [10],"9.31 upbm affinity estimate (log intensity, higher = more binding, comparable within an allelic series)"
same,binding signal,ALX3 [11],"7.33 upbm affinity estimate (log intensity, higher = more binding, comparable within an allelic series)"
